# Hit rate of the full screen: of about 310,000 compounds, about 14,000 (4.5%) showed an effect of 50% or more. Effects have a minus sign here. This is one part of a sample in which strong results are shown more often than they occur.
# Molecular target: human ether-à-go-go-related gene (hERG) potassium channel (human, UniProt Q12809)
# Experiment: primary screen, population patch clamp on CHO cells stably expressing hERG; higher = less effect of the substance
# 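Note: peak tail current of the secondary pulse compared with the same well before compound.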
# Sequence of human ether-à-go-go-related gene (hERG) potassium channel (Q12809 whole entry, looked up): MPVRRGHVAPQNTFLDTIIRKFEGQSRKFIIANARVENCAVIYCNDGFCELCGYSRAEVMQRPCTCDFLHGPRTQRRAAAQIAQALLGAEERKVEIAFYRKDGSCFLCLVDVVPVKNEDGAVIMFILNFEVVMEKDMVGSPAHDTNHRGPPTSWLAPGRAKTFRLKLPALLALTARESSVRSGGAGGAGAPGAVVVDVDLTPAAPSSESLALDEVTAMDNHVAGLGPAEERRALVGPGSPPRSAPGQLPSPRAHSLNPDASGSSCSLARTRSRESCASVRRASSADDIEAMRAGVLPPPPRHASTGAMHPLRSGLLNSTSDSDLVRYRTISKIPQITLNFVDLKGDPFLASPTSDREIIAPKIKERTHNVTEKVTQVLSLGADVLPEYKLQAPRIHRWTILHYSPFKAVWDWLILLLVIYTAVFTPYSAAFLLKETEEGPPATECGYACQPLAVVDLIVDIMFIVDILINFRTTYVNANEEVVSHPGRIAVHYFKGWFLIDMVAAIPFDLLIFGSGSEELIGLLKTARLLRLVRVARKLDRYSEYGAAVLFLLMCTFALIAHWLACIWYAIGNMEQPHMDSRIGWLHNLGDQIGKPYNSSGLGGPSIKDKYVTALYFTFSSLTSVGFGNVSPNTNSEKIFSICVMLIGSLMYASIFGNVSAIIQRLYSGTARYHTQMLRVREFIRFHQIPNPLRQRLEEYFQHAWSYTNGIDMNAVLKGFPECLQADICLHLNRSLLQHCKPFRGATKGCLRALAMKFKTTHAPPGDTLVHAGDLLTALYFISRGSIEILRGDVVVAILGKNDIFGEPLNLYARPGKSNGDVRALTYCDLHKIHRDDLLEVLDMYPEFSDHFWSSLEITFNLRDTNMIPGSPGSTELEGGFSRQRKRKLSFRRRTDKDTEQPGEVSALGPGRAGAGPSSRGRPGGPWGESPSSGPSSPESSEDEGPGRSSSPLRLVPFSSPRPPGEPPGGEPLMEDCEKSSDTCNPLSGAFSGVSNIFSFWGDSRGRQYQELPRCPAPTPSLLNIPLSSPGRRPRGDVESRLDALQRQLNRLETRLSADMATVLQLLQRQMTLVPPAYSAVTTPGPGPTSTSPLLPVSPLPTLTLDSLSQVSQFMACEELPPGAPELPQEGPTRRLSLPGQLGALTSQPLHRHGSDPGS
row,SMILES,"hERG current change (%, negative = inhibition) at 10uM"
1,CNC(=O)CSc1nnc(-c2ccco2)n1-c1cc(C)ccc1C,-2.95%
2,CCOC(=O)C1(CCCc2ccccc2)CCN(CCCn2cccn2)CC1,-79.1%
3,CC1(C)CC(=O)C(C=NCCN2CCN(C3CC(=O)N(c4ccc(F)cc4)C3=O)CC2)=C(O)C1 (stereo not drawn),6.86%
4,COCCNC(=O)c1ccc2c(=O)n(Cc3ccco3)c(SCC(=O)NC3CCCCC3)nc2c1,-47.1%
5,COc1ccc(C(=O)Nc2ccccc2C(=O)N2CCCCCC2)cc1OC,-10.5%
6,CCOC(=O)C(CC)Sc1nnc2cc(C)c3ccccc3n12 (stereo not drawn),-38%
7,COc1cc(S(=O)(=O)NCc2ccccn2)c(OC)cc1Cl,-1.73%
8,Cc1ccc(OCc2cc(C(=O)NC(C)Cc3cnccn3)no2)cc1C (stereo not drawn),0.149%
9,C=Cc1ccc2c(c1)N(C)C(=C)S2.I,19.7%
10,OCCC1CN(Cc2ccon2)CCN1CCc1ccccc1 (stereo not drawn),-19.2%
11,COc1ccc(N2CCN(c3oc(COc4ccc(Cl)cc4)nc3C#N)CC2)cc1,-2.55%
12,Cc1ccc(S(=O)(=O)N2CCC(N3CCCCCC3)CC2)cc1,-23.2%
13,COc1ccc(/C=N\NC(=O)c2cc(O)c(O)c(O)c2)cc1CN1CCN(c2ccc(F)cc2)CC1,14.6%
14,Cc1ccn2c(=O)nc(SCC(=O)N3CCC(C)CC3)nc2c1,-18.4%
15,O=C(c1ccc(C(F)(F)F)cc1)C1CCCN(C(=O)CCc2cnccn2)C1 (stereo not drawn),-15.1%
16,COc1ccc(C(C)=O)cc1COC(=O)CNC(=O)c1cc(C)cc(C)c1,-11.7%
17,O=C(Nc1ccc(C(=O)N2CCN(c3ccccc3F)CC2)cc1)C1=CSCCO1,-50.3%
18,CCC/C(O)=C1\C(=O)CC(C)(C)CC1=Nc1ccccc1OC,-13.4%
19,COc1cccc(CNC(=O)C2CCN(Cc3cnn(-c4ccccc4)c3-n3cccc3)CC2)c1,-71.3%
20,CC(C)c1ccc(S(=O)(=O)N2CCC(C(=O)NCC3(N(C)C)CCCCC3)CC2)cc1,-54.4%
21,Cc1nnc(SCC(=O)Nc2ccccc2)n1CCc1ccccc1,-33%

row,SMILES,"hERG current change (%, negative = inhibition) at 10uM"
1,COCC(=O)Nc1nc2n(n1)C(c1ccccc1)CC(c1ccc(OC)cc1)N2 (stereo not drawn),-3.73%
2,CC(C)c1ccc(S(=O)(=O)N2CCC(C(=O)N3CCC3)CC2)cc1,-9.72%
3,Cc1ccc2oc(=O)c3cc(C(=O)NCCCN4CC(C)CC(C)C4)sc3c2c1 (stereo not drawn),-49.2%
4,O=C1c2ccccc2C(=O)N1CCCCN(C(=O)c1cccc([N+](=O)[O-])c1)c1ccc(Cl)cc1,-7.96%
5,CC(C)c1ccc(S(=O)(=O)N2CCN(C(C)C(=O)N3CCCC3)CC2)cc1 (stereo not drawn),-11.8%
6,CC(=O)c1ccc(S(=O)(=O)N2CCC3(CC2)CC(=O)c2ccccc2O3)cc1,-42.6%
7,COc1cccc(S(=O)(=O)N2CCN(c3ccccc3F)CC2)c1,-6.35%
8,CCc1cc2cc(C)ccc2nc1SCC(=O)NNC(=O)c1ccco1,21.9%
9,CCSc1nnc(CNC(=O)C23CC4CC(CC(C4)C2)C3)n1Cc1ccccc1,-5.81%
10,CCOC(=O)N1CCC(N(CCN(C)C)C(=S)Nc2ccccc2OC)CC1,-16.2%
11,COc1cccc(N2CCN(C(=O)c3cccnc3)CC2)c1,11.2%
12,Cc1cc(S(=O)(=O)N2CCCC(N(C)CCc3ccccn3)C2)c(C)cc1Cl (stereo not drawn),-71.6%
13,c1ccc(-n2c(Cc3cccnc3)nc3cnccc32)cc1,-50.5%
14,O=C(Cc1ccccc1)Nc1cccc(-c2nc3ncccc3o2)c1,13.6%
15,CCOC(=O)C1CCCN(S(=O)(=O)c2ccc3c(c2)CC(C)N3C(=O)C2CC2)C1 (stereo not drawn),9.65%
16,CC(=O)c1cccc(NC(=O)COc2cc3oc(=O)c(CC(C)O)c(C)c3cc2Cl)c1 (stereo not drawn),-57.7%
17,CCn1c(SCc2c(Cl)cccc2Cl)nnc1-c1nn(-c2ccccc2)ccc1=O,-66.1%
18,O=C(c1ccc(-c2ccccc2)c(F)c1)C1CCCN(CCO)C1 (stereo not drawn),-44.8%
19,COc1ccc(C(=O)N/C(=C\c2cccs2)C(=O)N2CCN(C)CC2)cc1OC,-56.4%
20,Cc1ccc(C)c2[nH]c(=O)c(CCNC(=O)C(C)(C)C)cc12,8.5%
21,CC(=O)Nc1ccc(S(=O)(=O)N2CCCC2C(=O)Nc2ccc(F)cc2)cc1 (stereo not drawn),11.2%

row,SMILES,"hERG current change (%, negative = inhibition) at 10uM"
1,Cc1ccc(NC(=O)CNC(=O)c2cccs2)c(O)c1,15.1%
2,CCOC(=O)C1CCN(CC(=O)Nc2ccc(OC)c(Cl)c2)CC1,-12.5%
3,Cc1cc2oc(=O)cc(CN3CCCCC3)c2cc1O,-1.42%
4,OC(CNCc1ccccc1)COc1ccccc1 (stereo not drawn),-11.9%
5,CSc1ccccc1C(=O)NCC(c1ccco1)N(C)C (stereo not drawn),16.9%
6,COC(=O)c1cc(S(=O)(=O)NCc2ccccc2Cl)c[nH]1,17.1%
7,CN1CCC(OC(=O)Cc2ccc(Cl)cc2)CC1.Cl,-11%
8,COc1ccc(NC(=O)C(C)SCc2ccccc2)cc1OC (stereo not drawn),-1.56%
9,O=C(Nc1ncc(S(=O)(=O)c2ccc([N+](=O)[O-])cc2)s1)c1cccnc1,-2.29%
10,CC(=O)Nc1c(O)nc(SCC(=O)Nc2cccc(C)c2)[nH]c1=O,14.8%
11,Cc1ccc(-n2nnnc2SCC(=O)NNC(=O)c2ccco2)c(C)c1,-4.35%
12,Cc1cccc(N(C(=O)c2csnn2)C(C(=O)NCc2ccccc2)c2ccc(C)o2)c1 (stereo not drawn),-54.6%
13,c1ccc(CSc2ccc(-c3cccnc3)nn2)nc1,6.82%
14,CCCCCN(C(=O)COC(=O)CSc1ccc([N+](=O)[O-])cc1)c1c(N)n(CCCC)c(=O)[nH]c1=O,-40.5%
15,C=C1C(=O)C=C2CN(C(=O)c3ccccc3)[C@@](Cc3ccc(F)cc3)(C(=O)OC)[C@@H]12,-3.22%
16,CCC(C)(C)n1nnnc1C(c1ccc(OC)c(OC)c1)N1CCN(c2ccc(OC)cc2)CC1.Cl (stereo not drawn),-15.9%
17,C=CCn1c(SCC(=O)c2cccs2)nc2sc(C)cc2c1=O,1.56%
18,COc1ccc(N2CCN(C(=O)c3cc(-c4ccc(F)cc4)[nH]c3C)CC2)cc1,-67.4%
19,COc1ccc2c(c1)C(c1ccc(N3CCOCC3)cc1)=NNC(c1cccnc1)=N2,-5.34%
20,O=C(NCc1ccccn1)c1cc(-c2ccccc2)nc2ccccc12,-25.2%
21,O=C(NCCS(=O)(=O)N1CCN(c2ccc(F)cc2)CC1)c1ccco1,-62.2%

row,SMILES,"hERG current change (%, negative = inhibition) at 10uM"
1,CCC12CN(C(=O)c3ccc(OC)cc3)CC(CC)(CN(C(=O)c3ccc(OC)cc3)C1)C2=O,3.45%
2,COCCCn1c(SCC(=O)NC2CCCCC2)nnc1-c1ccco1,-3.26%
3,Cc1cc(C(=O)OCC(=O)NCCc2ccccc2)c2ccccc2n1,-17.7%
4,CCCn1c(N)c(N2CCCCC2)c(=O)n(CC(=O)Nc2ccccc2C)c1=O,14.6%
5,COc1cc2c(C(=O)N3CCN(c4cccc(Cl)c4)CC3)cn(CC(C)C)c(=O)c2cc1OC,-63.6%
6,COc1ccc2c(c1OC)C(C1c3c(cc4c(c3OC)OCO4)CCN1C)OC2=O (stereo not drawn),-7.14%
7,O=C(NCc1ccc(Cl)cc1)C1CCCN(c2ncnc3c2nc2n3CCCCC2)C1 (stereo not drawn),-55.4%
8,N#CC1(NC(=O)CSc2nnc(Nc3ccccc3F)s2)CCCC1,0.45%
9,Cn1c(C(=O)NCCN2CCN(c3ccccc3F)CC2)cc2c(=O)n(C)c3ccccc3c21,-4.62%
10,COc1ccc(/C=C(\NC(=O)c2ccc([N+](=O)[O-])cc2)C(=O)NCCCn2ccnc2)cc1,-69.4%
11,O=C(Nc1nc2n(n1)C(c1ccc(Cl)cc1)CC(c1ccc(Cl)cc1)N2)c1ccco1 (stereo not drawn),-38.3%
12,O=C(COc1ccc(F)cc1)Nc1cc(S(=O)(=O)N2CCCCC2)ccc1N1CCCCC1,9.98%
13,CN(C)CCn1c(C(=O)Nc2ccccc2)cc2ccccc21.Cl,-58.9%
14,CC(C)(C)S(=O)(=O)c1nc2ccccc2s1,6.74%
15,Nc1c(C(=O)CCC(=O)O)oc2ccc(Cl)cc12,-9.4%
16,COC(=O)c1ccc(OCCOc2ccc(C(=O)OC)cc2)cc1,-14.3%
17,CCN(CC)Cc1c(O)ccc2c(=O)c(-c3ccccc3)coc12.Cl,-1.91%
18,N/C(=N\c1nc2ccccc2o1)NC(=O)c1ccc(Cl)cc1,35.6%

# Reference: article PMC4336329 (PLoS ONE, 2015)
